Reference: PubChem BioAssay AID1159580 (chemical genetic matrix, 2015)
The whole screen tested about 5,500 compounds, of which about 2,000 (36%) were called active. Another 18% or so got no clear call; they are omitted. The list shows a part of the results. Values without a mark were called inactive. Cut-off read from the data, not from the text of the source: active = normalized growth mostly below about 0.91 (no sharp cut-off); inconclusive = no clear call, values can overlap the other calls; inactive = mostly above about 0.92.

Assay: chemical genetic growth profiling, strain panel (AID 1159580);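 note: tested at 20 µM; growth read once vehicle control cultures reached saturation at 30 °C; 1 = growth at the plate median or of vehicle wells; lower values mean less growth of the strain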
Details: growth OD

Structure (SMILES): O=C(O[C@@H]1Cc2c(O)cc(O)cc2O[C@@H]1c1cc(O)c(=O)c2c(O)c(O)cc([C@H]3Oc4cc(O)cc(O)c4C[C@H]3O)c2c1)c1cc(O)c(O)c(O)c1
- normalized growth (S. cerevisiae deletion strains, locus YJR066W, strain TOR1, stronger effect = lower value): 0.969
- normalized growth (S. cerevisiae deletion strains, locus YKL009W, strain mrt4, stronger effect = lower value): 1.05
- normalized growth (S. cerevisiae deletion strains, locus YKL068W, stronger effect = lower value): 1.04
- normalized growth (S. cerevisiae deletion strains, locus YKL085W, strain MDH1 (second series), stronger effect = lower value): 1.03
- normalized growth (S. cerevisiae deletion strains, locus YKL085W, strain MDH1, stronger effect = lower value): 1.03
- normalized growth (S. cerevisiae deletion strains, locus YKL160W, strain elf1, stronger effect = lower value): 0.709 (active)
- normalized growth (S. cerevisiae deletion strains, locus YKL190W, strain CNB1, stronger effect = lower value): 0.211 (active)
- normalized growth (S. cerevisiae deletion strains, locus YKR001C, strain vps1, stronger effect = lower value): 0.809 (active)
- normalized growth (S. cerevisiae deletion strains, locus YKR026C, strain gcn3, stronger effect = lower value): 0.988
- normalized growth (S. cerevisiae deletion strains, locus YKR091W, strain srl3, stronger effect = lower value): 0.944
- normalized growth (S. cerevisiae deletion strains, locus YLL001W, strain dnm1, stronger effect = lower value): 0.658 (active)
- normalized growth (S. cerevisiae deletion strains, locus YLL026W, stronger effect = lower value): 0.719 (active)
- normalized growth (S. cerevisiae deletion strains, locus YLL041C, strain sdh2, stronger effect = lower value): 0.79 (active)
- normalized growth (S. cerevisiae deletion strains, locus YLR027C, strain aat2, stronger effect = lower value): 0.495 (active)
- normalized growth (S. cerevisiae deletion strains, locus YLR039C, strain RIC1, stronger effect = lower value): 0.271 (active)
- normalized growth (S. cerevisiae deletion strains, locus YLR058C, strain SHM2, stronger effect = lower value): 0.219 (active)
- normalized growth (S. cerevisiae deletion strains, locus YLR102C, strain apc9, stronger effect = lower value): 1.02
- normalized growth (S. cerevisiae deletion strains, locus YLR113W, strain HOG1, stronger effect = lower value): 1.11
- normalized growth (S. cerevisiae deletion strains, locus YLR221C, strain rsa3, stronger effect = lower value): 0.699 (active)
- normalized growth (S. cerevisiae deletion strains, locus YLR258W, strain gsy2, stronger effect = lower value): 0.638 (active)
- normalized growth (S. cerevisiae deletion strains, locus YLR262C, strain YPT6 (second series), stronger effect = lower value): 0.524 (active)
- normalized growth (S. cerevisiae deletion strains, locus YLR262C, strain YPT6, stronger effect = lower value): 0.552 (active)
- normalized growth (S. cerevisiae deletion strains, locus YLR268W, strain sec22, stronger effect = lower value): 0.644 (active)
- normalized growth (S. cerevisiae deletion strains, locus YLR320W, strain mms22, stronger effect = lower value): 0.635 (active)
- normalized growth (S. cerevisiae deletion strains, locus YLR330W, strain CHS5, stronger effect = lower value): 0.791 (active)
- normalized growth (S. cerevisiae deletion strains, locus YLR342W, strain FKS1, stronger effect = lower value): 0.423 (active)
- normalized growth (S. cerevisiae deletion strains, locus YLR357W, strain rsc2, stronger effect = lower value): 0.624 (active)
- normalized growth (S. cerevisiae deletion strains, locus YLR370C, strain arc18, stronger effect = lower value): 0.593 (active)
- normalized growth (S. cerevisiae deletion strains, locus YLR371W, strain rom2, stronger effect = lower value): 0.661 (active)
- normalized growth (S. cerevisiae deletion strains, locus YLR384C, strain iki3, stronger effect = lower value): 0.784 (active)
- normalized growth (S. cerevisiae deletion strains, locus YLR418C, strain cdc73, stronger effect = lower value): 0.505 (active)
- normalized growth (S. cerevisiae deletion strains, locus YML016C, strain PPZ1, stronger effect = lower value): 0.111 (active)
- normalized growth (S. cerevisiae deletion strains, locus YML032C, strain rad52, stronger effect = lower value): 0.968
- normalized growth (S. cerevisiae deletion strains, locus YML120C, strain ndi1, stronger effect = lower value): 0.727 (active)
- normalized growth (S. cerevisiae deletion strains, locus YML124C, strain tub3, stronger effect = lower value): 0.949
- normalized growth (S. cerevisiae deletion strains, locus YMR058W, strain fet3, stronger effect = lower value): 0.0992 (active)
- normalized growth (S. cerevisiae deletion strains, locus YMR078C, strain ctf18, stronger effect = lower value): 1.01
- normalized growth (S. cerevisiae deletion strains, locus YMR125W, strain sto1, stronger effect = lower value): 1.04
- normalized growth (S. cerevisiae deletion strains, locus YMR129W, stronger effect = lower value): 0.789 (active)
- normalized growth (S. cerevisiae deletion strains, locus YMR205C, strain PFK2, stronger effect = lower value): 0.416 (active)
- normalized growth (S. cerevisiae deletion strains, locus YMR223W, strain ubp8, stronger effect = lower value): 0.844 (active)
- normalized growth (S. cerevisiae deletion strains, locus YMR231W, strain pep5, stronger effect = lower value): 0.229 (active)
- normalized growth (S. cerevisiae deletion strains, locus YMR263W, strain SAP30, stronger effect = lower value): 0.743 (active)
- normalized growth (S. cerevisiae deletion strains, locus YMR307W, strain GAS1, stronger effect = lower value): 0.426 (active)
- normalized growth (S. cerevisiae deletion strains, locus YNL067W, strain RPL9B, stronger effect = lower value): 0.547 (active)
- normalized growth (S. cerevisiae deletion strains, locus YNL071W, strain lat1, stronger effect = lower value): 0.747 (active)
- normalized growth (S. cerevisiae deletion strains, locus YNL183C, strain NPR1, stronger effect = lower value): 0.963
- normalized growth (S. cerevisiae deletion strains, locus YNL209W, strain ssb2, stronger effect = lower value): 0.141 (active)
- normalized growth (S. cerevisiae deletion strains, locus YNL233W, strain BNI4, stronger effect = lower value): 0.623 (active)
- normalized growth (S. cerevisiae deletion strains, locus YNL248C, strain rpa49, stronger effect = lower value): 0.862 (active)
- normalized growth (S. cerevisiae deletion strains, locus YNL250W, strain rad50, stronger effect = lower value): 1.05
- normalized growth (S. cerevisiae deletion strains, locus YNL271C, strain bni1, stronger effect = lower value): 1
- normalized growth (S. cerevisiae deletion strains, locus YNL298W, strain CLA4, stronger effect = lower value): 0.998
- normalized growth (S. cerevisiae deletion strains, locus YNL307C, strain MCK1, stronger effect = lower value): 1.01
- normalized growth (S. cerevisiae deletion strains, locus YNL322C, strain KRE1 (second series), stronger effect = lower value): 0.941
- normalized growth (S. cerevisiae deletion strains, locus YNL322C, strain KRE1, stronger effect = lower value): 0.243 (active)
- normalized growth (S. cerevisiae deletion strains, locus YNR049C, strain mso1, stronger effect = lower value): 0.945
- normalized growth (S. cerevisiae deletion strains, locus YNR052C, strain pop2, stronger effect = lower value): 0.754 (active)
- normalized growth (S. cerevisiae deletion strains, locus YOL012C, strain htz1): 0.255
- normalized growth (S. cerevisiae deletion strains, locus YOL147C, strain pex11, stronger effect = lower value): 0.862 (active)
- normalized growth (S. cerevisiae deletion strains, locus YOR001W, strain rrp6, stronger effect = lower value): 0.736 (active)
- normalized growth (S. cerevisiae deletion strains, locus YOR061W, strain CKA2, stronger effect = lower value): 0.441 (active)
- normalized growth (S. cerevisiae deletion strains, locus YOR069W, strain VPS5, stronger effect = lower value): 0.503 (active)
- normalized growth (S. cerevisiae deletion strains, locus YOR070C, strain gyp1, stronger effect = lower value): 0.569 (active)
- normalized growth (S. cerevisiae deletion strains, locus YOR080W, strain dia2, stronger effect = lower value): 0.253 (active)
- normalized growth (S. cerevisiae deletion strains, locus YOR083W, strain WHI5, stronger effect = lower value): 0.541 (active)
- normalized growth (S. cerevisiae deletion strains, locus YOR106W, strain vam3, stronger effect = lower value): 0.143 (active)
- normalized growth (S. cerevisiae deletion strains, locus YOR136W, strain idh2, stronger effect = lower value): 0.929
- normalized growth (S. cerevisiae deletion strains, locus YOR144C, strain elg1, stronger effect = lower value): 0.943
- normalized growth (S. cerevisiae deletion strains, locus YOR184W, strain ser1, stronger effect = lower value): 0.649 (active)
- normalized growth (S. cerevisiae deletion strains, locus YOR231W, strain MKK1, stronger effect = lower value): 1.02
- normalized growth (S. cerevisiae deletion strains, locus YOR265W, strain rbl2, stronger effect = lower value): 0.699 (active)
- normalized growth (S. cerevisiae deletion strains, locus YOR270C, strain vph1, stronger effect = lower value): 0.255 (active)
- normalized growth (S. cerevisiae deletion strains, locus YOR290C, strain snf2, stronger effect = lower value): 0.487 (active)
- normalized growth (S. cerevisiae deletion strains, locus YOR316C, strain cot1, stronger effect = lower value): 1.02
- normalized growth (S. cerevisiae deletion strains, locus YPL051W, strain arl3, stronger effect = lower value): 0.279 (active)
- normalized growth (S. cerevisiae deletion strains, locus YPL078C, strain atp4, stronger effect = lower value): 0.731 (active)
- normalized growth (S. cerevisiae deletion strains, locus YPL106C, strain sse1, stronger effect = lower value): 0.66 (active)
- normalized growth (S. cerevisiae deletion strains, locus YPL240C, strain hsp82, stronger effect = lower value): 0.779 (active)
- normalized growth (S. cerevisiae deletion strains, locus YPL241C, strain CIN2, stronger effect = lower value): 0.509 (active)
- normalized growth (S. cerevisiae deletion strains, locus YPL256C, strain CLN2, stronger effect = lower value): 1.06
- normalized growth (S. cerevisiae deletion strains, locus YPR119W, strain clb2, stronger effect = lower value): 1.02
- normalized growth (S. cerevisiae deletion strains, locus YPR141C, strain kar3, stronger effect = lower value): 1.03
- normalized growth (S. cerevisiae deletion strains, locus YPR163C, strain tif3, stronger effect = lower value): 0.974
- normalized growth (S. cerevisiae deletion strains, locus YPR167C, strain met16, stronger effect = lower value): 0.918 (active)
- normalized growth (S. cerevisiae deletion strains, strain wtn01, stronger effect = lower value): 0.679 (active)
- normalized growth (S. cerevisiae strains, strain wild type, stronger effect = lower value): 0.0985 (active)
